Reference: PubChem BioAssay (EPA / NIEHS)
Where “and” joins values, the source holds several entries; their conditions need not be identical. Equal entries are not always repeated. Results filed as inconclusive are left out. Calls of active or inactive are those of the source. Rule for the calls, unless noted: active = hit-call score of the fitted dose curve at least 0.9, where 1 is the maximum; inactive = score below 0.9.

Legend:
[1] = read-out: E-selectin (Homo sapiens) (UniProt P16581); experiment: BSK_SAg_Eselectin: BioMAP Diversity Plus: SAg Assay for Eselectin Biomarker Activity (AID 2283091); settings: primary human HUVEC with PBMC; actives raise or lower the signal
Outline: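 HUVEC co-cultured with PBMC, compound dosed then read at 24 h; E-selectin measured by ELISA. Activity fitted bidirectionally against DMSO as negative control and baseline.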

[2] = read-out: Monokine induced gamma interferon (MIG), CXCL9 (gene 4283); experiment: BSK_SAg_MIG: BioMAP Diversity Plus: SAg Assay for Monokine induced gamma interferon (MIG) Biomarker Activity (AID 2283092); settings: primary human HUVEC with PBMC; actives raise or lower the signal
Outline: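 HUVEC plus human PBMC co-culture, chemicals dosed and MIG (CXCL9) quantified by ELISA at 24 h. Bidirectional curve fitting against DMSO as negative control and baseline, so both gain and loss of signal count as activity.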

[3] = BSK_SAg_PBMCCytotoxicity: PBMC Cytotoxicity Assessment in the BioMAP Diversity Plus: SAg Assay (AID 2283093); settings: primary human HUVEC with PBMC;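 note: PBMC viability measured as Alamar Blue reduction fluorescence at 546/580 nm; fitted both ways against DMSO so a hit may be loss or gain of signal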;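 for AC50: PBMC superantigen activated with SEB plus TSST-1 one hour after compound addition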
Outline: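 HUVEC/PBMC co-culture; PBMC exposed to chemical 1 h before SEB and TSST-1 activation (20 ng/mL each), incubated 90 h, then Alamar Blue 6 h, fluorescence 546/580 nm. Bidirectional fit versus DMSO baseline.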

[4] = read-out: Interleukin-8 (IL8), CXCL8 (gene 3576); experiment: BSK_SAg_IL8: BioMAP Diversity Plus: SAg Assay for Interleukin-8 (IL8) Biomarker Activity (AID 2283094); settings: primary human HUVEC with PBMC; actives raise or lower the signal
Outline: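 ELISA read-out of IL-8 in a primary human vascular co-culture (umbilical vein endothelium plus PBMC), taken 24 h after compound addition. Values derive from bidirectional fits against DMSO negative controls.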

[5] = BSK_SAg_SRB: Viability Assessment in the BioMAP Diversity Plus: SAg Assay (AID 2283096); settings: primary human HUVEC with PBMC;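 note: cells read one day after compound addition; hits may be either gain or loss of signal compared with DMSO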
Outline: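 Human umbilical vein endothelial cells co-cultured with PBMC, read 24 h after compound dosing. Total protein measured by sulforhodamine B staining (0.1% SRB after 10% TCA fixation, absorbance 560 nm); bidirectional fit versus DMSO baseline.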

[6] = target: human CYP19A1, CYP19A1 (gene 1588) (UniProt P11511); experiment: NVS_ADME_hCYP19A1: NovaScreen (NVS) CYP450-related Enzyme Activity (ADME) Assay for human CYP19A1 (AID 2283098; active = hit-call score of the fitted dose curve at least 0.9, where 1 is the maximum;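 for AC50: potency for inhibitors seen as loss of fluorescent enzyme signal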)
Outline: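 Recombinant enzyme in a cell-free format, read 0.5 h after dosing by fluorescence from a fluorogenic substrate. Loss of signal was fitted against acetonitrile as baseline. Primary screen in duplicate at 10 uM, actives then tested in concentration series.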

[7] = target: human CYP2B6, CYP2B6 (gene 1555) (UniProt P20813); experiment: NVS_ADME_hCYP2B6: NovaScreen (NVS) CYP450-related Enzyme Activity (ADME) Assay for human CYP2B6 (AID 2283101; active = hit-call score of the fitted dose curve at least 0.9, where 1 is the maximum)
Outline: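 Recombinant human CYP2B6 with fluorogenic substrate, read by fluorescence intensity 1 h after dosing. Primary screen in duplicate at 10 uM, actives followed in concentration series; signal loss relative to acetonitrile control.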

[8] = target: human CYP2C9, CYP2C9 (gene 1559) (UniProt P11712); experiment: NVS_ADME_hCYP2C9: NovaScreen (NVS) CYP450-related Enzyme Activity (ADME) Assay for human CYP2C9 (AID 2283108; active = hit-call score of the fitted dose curve at least 0.9, where 1 is the maximum)
Outline: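 Recombinant human CYP2C9 expressed in SF9 cells, fluorogenic substrate, fluorescence read 0.75 h after dosing. Chemicals first run in duplicate at 10 uM, with actives followed in concentration series; loss of signal versus acetonitrile baseline.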

[9] = target: Cytochrome P450 3A4 (Homo sapiens) (UniProt P08684); experiment: NVS_ADME_hCYP3A4: NovaScreen (NVS) CYP450-related Enzyme Activity (ADME) Assay for human CYP3A4 (AID 2283110; active = hit-call score of the fitted dose curve at least 0.9, where 1 is the maximum)
Outline: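 Cell-free recombinant enzyme expressed in insect cells; fluorescent substrate turnover read after 0.33 h, acetonitrile as negative control. Primary screen in duplicate at 10 uM, actives then tested in concentration series.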

[10] = target: human CYP4F12, CYP4F12 (gene 66002) (UniProt Q9HCS2); experiment: NVS_ADME_hCYP4F12: NovaScreen (NVS) CYP450-related Enzyme Activity (ADME) Assay for human CYP4F12 (AID 2283111; active = hit-call score of the fitted dose curve at least 0.9, where 1 is the maximum)
Outline: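 Cell-free fluorescence assay of recombinant human CYP4F12 activity on a specific substrate, read 0.5 h after dosing. Primary screen in duplicate at 10 uM, then concentration series for actives; loss of signal fitted against acetonitrile negative control.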

[11] = target: Cytochrome P450 2C19 (Homo sapiens) (UniProt P33261); experiment: NVS_ADME_hCYP2C19: NovaScreen (NVS) CYP450-related Enzyme Activity (ADME) Assay for human CYP2C19 (AID 2283113; active = hit-call score of the fitted dose curve at least 0.9, where 1 is the maximum;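 for AC50: potency for inhibition seen as loss of fluorescent signal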)
Outline: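 Cell-free assay of recombinant human CYP2C19 expressed in insect cells, with a fluorogenic substrate; fluorescence intensity read 1 hour after dosing. Loss of signal relative to acetonitrile negative control indicates inhibition. Primary screen at 10 uM in duplicate, then concentration series.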

[12] = BSK_SAg_Proliferation: Cell Proliferation Assessment in the BioMAP Diversity Plus: SAg Assay (AID 2283095); settings: primary human HUVEC with PBMC;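 note: relative cell number as total protein by SRB absorbance in sub-confluent culture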
Outline: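 Cells (endothelium plus PBMC, human primary) were dosed with chemical, cultured 96 h, fixed in 10% TCA and stained with 0.1% SRB. Absorbance at 560 nm gave relative protein, fitted bidirectionally relative to DMSO.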

[13] = target: human CYP2A6, CYP2A6 (gene 1548) (UniProt P11509); experiment: NVS_ADME_hCYP2A6: NovaScreen (NVS) CYP450-related Enzyme Activity (ADME) Assay for human CYP2A6 (AID 2283099; active = hit-call score of the fitted dose curve at least 0.9, where 1 is the maximum)
Outline: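 Cell-free fluorescence readout of recombinant human CYP2A6 expressed in insect cells, read 0.5 h after dosing; loss of signal versus acetonitrile negative control. Primary screen in duplicate at 10 uM; actives re-run in concentration-response up to 20 uM.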

[14] = target: human CYP2C8, CYP2C8 (gene 1558) (UniProt P10632); experiment: NVS_ADME_hCYP2C8: NovaScreen (NVS) CYP450-related Enzyme Activity (ADME) Assay for human CYP2C8 (AID 2283104)
Outline: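 Recombinant human CYP2C8 with fluorogenic substrate, 0.5 h, fluorescence intensity; signal loss fitted versus acetonitrile. Screened in duplicate at 10 uM, then actives run in concentration-response up to 20 uM.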

[15] = target: human CYP1A2, CYP1A2 (gene 1544) (UniProt P05177); experiment: NVS_ADME_hCYP1A2: NovaScreen (NVS) CYP450-related Enzyme Activity (ADME) Assay for human CYP1A2 (AID 2283102; active = hit-call score of the fitted dose curve at least 0.9, where 1 is the maximum;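 note: potency for inhibition since loss of fluorescence marks reduced CYP1A2 activity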)
Outline: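 Cell-free recombinant human CYP1A2 expressed in insect cells, with fluorogenic substrate; fluorescence intensity read 0.5 h after dosing. Loss of signal relative to acetonitrile baseline scored. Primary screen in duplicate at 10 uM; actives retested in concentration series.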

[16] = target: human CYP2D6, CYP2D6 (gene 1565) (UniProt P10635); experiment: NVS_ADME_hCYP2D6: NovaScreen (NVS) CYP450-related Enzyme Activity (ADME) Assay for human CYP2D6 (AID 2283107; active = hit-call score of the fitted dose curve at least 0.9, where 1 is the maximum)
Outline: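 Cell-free assay using recombinant enzyme expressed in insect cells, with fluorescence-intensity readout of enzyme activity 1 hour after chemical dosing. Loss of signal versus acetonitrile negative control indicates inhibition. Primary screen ran in duplicate at 10 uM; actives were retested in concentration series.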

[17] = target: human CYP1A1, CYP1A1 (gene 1543) (UniProt P04798); experiment: NVS_ADME_hCYP1A1: NovaScreen (NVS) CYP450-related Enzyme Activity (ADME) Assay for human CYP1A1 (AID 2283100; active = hit-call score of the fitted dose curve at least 0.9, where 1 is the maximum)
Outline: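 Cell-free fluorescence assay of recombinant human CYP1A1 activity with a specific substrate, read 1 h after dosing. Compounds were screened in duplicate at 10 uM, then hits tested in concentration-response up to 20 uM; acetonitrile served as baseline.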

[18] = target: rat CYP2A2, Cyp2a2 (gene 24895) (UniProt P15149); experiment: NVS_ADME_rCYP2A2: NovaScreen (NVS) CYP450-related Enzyme Activity (ADME) Assay for rat CYP2A2 (AID 2283116; active = hit-call score of the fitted dose curve at least 0.9, where 1 is the maximum)
Outline: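 Cell-free recombinant rat CYP2A2 activity with fluorogenic substrate, fluorescence read 0.2 h after dosing. Chemicals screened at 10 uM in duplicate, hits then run in concentration-response up to 20 uM; signal loss versus acetonitrile baseline.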

[19] = target: rat CYP2C11, Cyp2c11 (gene 29277) (UniProt P08683); experiment: NVS_ADME_rCYP2C11: NovaScreen (NVS) CYP450-related Enzyme Activity (ADME) Assay for rat CYP2C11 (AID 2283118; active = hit-call score of the fitted dose curve at least 0.9, where 1 is the maximum)
Outline: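 Cell-free recombinant rat enzyme with fluorescent substrate; readout 0.33 h after dosing, loss of signal versus acetonitrile control. Initial duplicate single-point at 10 uM; actives rerun in concentration series.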

Measured: AC50

Chain of rat CYP2C11, Cyp2c11 (gene 29277) (P08683 whole entry, looked up): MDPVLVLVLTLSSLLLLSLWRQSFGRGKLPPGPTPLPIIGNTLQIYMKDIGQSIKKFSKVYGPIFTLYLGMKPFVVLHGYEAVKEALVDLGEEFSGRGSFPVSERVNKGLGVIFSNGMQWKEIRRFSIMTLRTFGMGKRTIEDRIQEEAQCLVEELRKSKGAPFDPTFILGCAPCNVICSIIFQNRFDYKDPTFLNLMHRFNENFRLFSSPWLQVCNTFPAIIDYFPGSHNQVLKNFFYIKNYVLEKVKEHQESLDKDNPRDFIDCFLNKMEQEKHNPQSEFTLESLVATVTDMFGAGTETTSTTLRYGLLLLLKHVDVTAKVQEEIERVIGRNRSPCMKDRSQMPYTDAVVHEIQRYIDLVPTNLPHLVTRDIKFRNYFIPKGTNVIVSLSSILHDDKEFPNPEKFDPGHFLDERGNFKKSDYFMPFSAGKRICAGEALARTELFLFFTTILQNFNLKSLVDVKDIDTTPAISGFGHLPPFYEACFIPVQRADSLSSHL
Chain of Cytochrome P450 3A4 (Homo sapiens) (P08684 whole entry, looked up): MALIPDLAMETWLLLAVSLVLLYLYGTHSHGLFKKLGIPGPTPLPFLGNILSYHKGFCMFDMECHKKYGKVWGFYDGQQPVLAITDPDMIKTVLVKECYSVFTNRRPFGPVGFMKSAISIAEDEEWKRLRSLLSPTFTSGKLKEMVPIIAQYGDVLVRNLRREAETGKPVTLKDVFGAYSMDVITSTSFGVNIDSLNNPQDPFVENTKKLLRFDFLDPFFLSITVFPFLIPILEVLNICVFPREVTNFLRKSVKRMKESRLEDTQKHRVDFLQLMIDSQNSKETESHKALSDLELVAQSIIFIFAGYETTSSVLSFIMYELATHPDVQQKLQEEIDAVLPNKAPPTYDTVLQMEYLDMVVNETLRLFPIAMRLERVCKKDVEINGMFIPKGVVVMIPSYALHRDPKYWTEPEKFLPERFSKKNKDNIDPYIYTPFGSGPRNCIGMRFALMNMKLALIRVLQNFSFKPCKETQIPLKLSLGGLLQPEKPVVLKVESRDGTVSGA
Chain of E-selectin (Homo sapiens) (P16581 whole entry, looked up): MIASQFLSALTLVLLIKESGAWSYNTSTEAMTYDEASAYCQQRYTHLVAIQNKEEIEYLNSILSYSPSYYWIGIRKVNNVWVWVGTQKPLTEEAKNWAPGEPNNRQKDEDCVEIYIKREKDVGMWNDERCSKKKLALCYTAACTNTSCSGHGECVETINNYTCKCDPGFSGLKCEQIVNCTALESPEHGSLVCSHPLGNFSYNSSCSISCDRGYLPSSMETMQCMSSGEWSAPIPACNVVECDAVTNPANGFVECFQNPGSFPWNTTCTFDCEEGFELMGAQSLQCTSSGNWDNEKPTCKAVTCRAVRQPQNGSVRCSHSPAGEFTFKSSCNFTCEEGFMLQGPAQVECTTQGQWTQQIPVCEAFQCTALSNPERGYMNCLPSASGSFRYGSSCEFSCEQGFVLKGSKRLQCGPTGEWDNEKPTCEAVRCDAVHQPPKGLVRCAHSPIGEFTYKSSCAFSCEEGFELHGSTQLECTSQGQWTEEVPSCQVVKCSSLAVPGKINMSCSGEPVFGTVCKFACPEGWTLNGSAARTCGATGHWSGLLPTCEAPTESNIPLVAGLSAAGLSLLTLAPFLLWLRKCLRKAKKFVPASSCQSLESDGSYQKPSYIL
Chain of human CYP2C9, CYP2C9 (gene 1559) (P11712 whole entry, looked up): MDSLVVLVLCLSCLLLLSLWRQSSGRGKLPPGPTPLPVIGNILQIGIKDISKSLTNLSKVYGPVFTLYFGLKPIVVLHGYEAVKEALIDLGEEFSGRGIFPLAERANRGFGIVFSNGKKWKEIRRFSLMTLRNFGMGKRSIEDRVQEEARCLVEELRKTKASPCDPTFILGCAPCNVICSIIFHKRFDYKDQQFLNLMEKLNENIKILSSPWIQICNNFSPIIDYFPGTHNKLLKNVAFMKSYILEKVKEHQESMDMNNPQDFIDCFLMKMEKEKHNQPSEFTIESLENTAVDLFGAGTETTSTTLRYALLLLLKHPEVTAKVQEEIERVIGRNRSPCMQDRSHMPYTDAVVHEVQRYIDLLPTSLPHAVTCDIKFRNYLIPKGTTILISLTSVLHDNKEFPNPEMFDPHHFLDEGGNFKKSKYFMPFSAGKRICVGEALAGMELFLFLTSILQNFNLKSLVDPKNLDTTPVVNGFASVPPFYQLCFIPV
Chain of human CYP19A1, CYP19A1 (gene 1588) (P11511 whole entry, looked up): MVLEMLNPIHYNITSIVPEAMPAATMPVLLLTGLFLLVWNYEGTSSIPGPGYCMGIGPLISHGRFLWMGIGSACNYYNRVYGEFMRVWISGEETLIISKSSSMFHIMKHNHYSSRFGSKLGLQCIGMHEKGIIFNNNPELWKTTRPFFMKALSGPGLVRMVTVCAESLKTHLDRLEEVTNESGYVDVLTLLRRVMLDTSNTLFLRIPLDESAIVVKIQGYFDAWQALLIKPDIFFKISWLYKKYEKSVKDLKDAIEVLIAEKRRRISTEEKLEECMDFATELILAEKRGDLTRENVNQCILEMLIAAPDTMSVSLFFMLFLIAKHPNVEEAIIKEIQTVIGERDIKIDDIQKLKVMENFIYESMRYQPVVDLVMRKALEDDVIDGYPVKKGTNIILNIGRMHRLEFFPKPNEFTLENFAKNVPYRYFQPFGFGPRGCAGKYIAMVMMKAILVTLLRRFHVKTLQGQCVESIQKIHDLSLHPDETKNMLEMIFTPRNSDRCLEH
Chain of human CYP2B6, CYP2B6 (gene 1555) (P20813 whole entry, looked up): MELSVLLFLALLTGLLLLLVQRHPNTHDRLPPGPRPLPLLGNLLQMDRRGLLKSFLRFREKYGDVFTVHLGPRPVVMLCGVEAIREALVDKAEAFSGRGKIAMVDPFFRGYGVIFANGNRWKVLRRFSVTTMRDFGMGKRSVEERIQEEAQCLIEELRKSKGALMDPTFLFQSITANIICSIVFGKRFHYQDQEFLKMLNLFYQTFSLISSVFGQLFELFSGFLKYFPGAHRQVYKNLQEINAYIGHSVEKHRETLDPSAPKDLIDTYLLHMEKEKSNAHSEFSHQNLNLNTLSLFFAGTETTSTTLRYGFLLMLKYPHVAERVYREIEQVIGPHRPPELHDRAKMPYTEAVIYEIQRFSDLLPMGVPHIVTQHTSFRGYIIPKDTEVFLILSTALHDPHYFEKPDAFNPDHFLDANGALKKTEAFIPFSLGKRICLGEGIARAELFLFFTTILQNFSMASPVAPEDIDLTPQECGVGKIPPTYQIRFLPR
Chain of human CYP1A2, CYP1A2 (gene 1544) (P05177 whole entry, looked up): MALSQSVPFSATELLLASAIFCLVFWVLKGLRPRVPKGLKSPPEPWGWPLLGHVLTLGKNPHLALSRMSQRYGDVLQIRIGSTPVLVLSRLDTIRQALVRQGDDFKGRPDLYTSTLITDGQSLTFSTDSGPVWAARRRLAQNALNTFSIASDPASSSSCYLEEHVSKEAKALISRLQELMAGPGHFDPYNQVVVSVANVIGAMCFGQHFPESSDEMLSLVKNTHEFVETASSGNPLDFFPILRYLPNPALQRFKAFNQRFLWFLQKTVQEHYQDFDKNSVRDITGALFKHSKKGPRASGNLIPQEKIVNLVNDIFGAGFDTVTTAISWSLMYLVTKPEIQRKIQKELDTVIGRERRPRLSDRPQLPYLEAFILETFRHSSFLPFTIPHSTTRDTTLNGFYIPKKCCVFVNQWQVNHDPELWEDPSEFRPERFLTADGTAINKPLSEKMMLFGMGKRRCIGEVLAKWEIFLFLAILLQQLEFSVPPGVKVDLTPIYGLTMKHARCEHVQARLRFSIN
Chain of rat CYP2A2, Cyp2a2 (gene 24895) (P15149 whole entry, looked up): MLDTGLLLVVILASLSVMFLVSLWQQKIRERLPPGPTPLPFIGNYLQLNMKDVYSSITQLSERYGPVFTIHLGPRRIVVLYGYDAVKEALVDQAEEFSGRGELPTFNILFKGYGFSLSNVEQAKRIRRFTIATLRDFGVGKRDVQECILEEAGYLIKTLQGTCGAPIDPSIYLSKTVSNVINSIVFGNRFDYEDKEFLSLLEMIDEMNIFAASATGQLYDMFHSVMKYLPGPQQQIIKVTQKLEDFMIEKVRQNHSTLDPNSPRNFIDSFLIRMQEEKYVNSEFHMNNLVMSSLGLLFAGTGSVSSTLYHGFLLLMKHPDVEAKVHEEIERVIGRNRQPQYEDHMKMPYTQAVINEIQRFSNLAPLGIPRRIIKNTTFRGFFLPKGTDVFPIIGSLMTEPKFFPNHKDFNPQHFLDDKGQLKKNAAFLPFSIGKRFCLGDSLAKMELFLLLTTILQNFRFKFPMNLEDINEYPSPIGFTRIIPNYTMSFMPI
Chain of human CYP2A6, CYP2A6 (gene 1548) (P11509 whole entry, looked up): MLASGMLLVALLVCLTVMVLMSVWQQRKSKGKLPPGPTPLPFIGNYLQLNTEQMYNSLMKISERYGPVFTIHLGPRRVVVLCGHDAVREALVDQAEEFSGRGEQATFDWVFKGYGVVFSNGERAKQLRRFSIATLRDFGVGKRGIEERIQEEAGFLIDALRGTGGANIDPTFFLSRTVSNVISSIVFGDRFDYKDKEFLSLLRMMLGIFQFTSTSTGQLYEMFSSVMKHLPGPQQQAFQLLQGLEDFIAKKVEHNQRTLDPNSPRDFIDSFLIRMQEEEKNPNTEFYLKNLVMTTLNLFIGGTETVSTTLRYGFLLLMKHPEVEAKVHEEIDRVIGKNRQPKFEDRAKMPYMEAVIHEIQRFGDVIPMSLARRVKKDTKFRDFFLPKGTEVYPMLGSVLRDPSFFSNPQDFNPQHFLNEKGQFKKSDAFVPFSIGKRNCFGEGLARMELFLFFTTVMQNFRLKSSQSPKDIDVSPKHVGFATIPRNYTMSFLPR

Oc1ccc(C(c2ccc(O)cc2)(C(F)(F)F)C(F)(F)F)cc1
active: [1] 19.8 µM | [2] 32.4 µM | [3] 20.7 µM | [4] 18.1 µM | [5] 22.6 µM | [6] 7.19 µM | [7] 4.71 µM | [8] 0.406 µM | [9] 7.65 µM | [10] 3.97 µM | [11] 0.145 µM

CCCN(CCC)N=O
inactive: [1] | [2] | [3] | [4] | [12] | [5] | [6]

Cc1cc2c3c(c1)C(c1ccccc1)=N[C@@H](NC(=O)c1ccncc1)C(=O)N3CC2
active: [1] 4 µM | [4] 6.46 µM
inactive: [2] | [3] | [12] | [5] | [13] | [9]

ClC1=C(Cl)[C@]2(Cl)[C@@H]3[C@@H]4C[C@@H]([C@H]5O[C@@H]45)[C@@H]3[C@@]1(Cl)C2(Cl)Cl
active: [12] 20 µM | [5] 20 µM | [7] 3.88 µM | [11] 3.57 µM
inactive: [1] | [2] | [3] | [4]

CCC(C)(CC)c1cc(NC(=O)c2c(OC)cccc2OC)on1
inactive: [1] | [2] | [3] | [4] | [12] | [5] | [14]
active: [8] 2.79 µM | [11] 5.05 µM

CN(C)CCO
inactive: [1] | [2] | [3] | [4] | [12] | [5] | [11]

CCCCCCCCCC[N+](C)(C)CCCCCCCCCC
active: [1] 2.19 µM | [2] 3.59 µM | [3] 1.77 µM | [4] 7.36 µM | [12] 0.148 µM | [5] 5.35 µM | [15] 14.3 µM | [16] 1.38 µM | [9] 9.61 µM | [11] 6.37 µM

O=C(O)C(F)(F)C(F)(F)C(F)(F)C(F)(F)C(F)(F)C(F)(F)C(F)(F)C(F)(F)C(F)(F)F
active: [1] 34.3 µM and 54.9 µM and 52.9 µM | [2] 33.7 µM and 54.9 µM and 53.5 µM | [3] 29.8 µM and 47.3 µM and 51 µM | [4] 36.3 µM and 49.4 µM and 41.4 µM | [12] 34.1 µM and 46.2 µM and 47.6 µM | [5] 32 µM and 53.5 µM and 54.4 µM | [8] 1.12 µM

Nc1ccc(-c2ccc(N)cc2)cc1
inactive: [1] | [2] | [3] | [4] | [12] | [5]
active: [17] 3.1 µM | [8] 10 µM | [11] 8.09 µM

NS(=O)(=O)C(F)(F)C(F)(F)C(F)(F)C(F)(F)C(F)(F)C(F)(F)C(F)(F)C(F)(F)F
active: [1] 20 µM and 45.5 µM and 49 µM | [2] 34.6 µM and 51.3 µM and 56.3 µM | [3] 33.6 µM and 48 µM and 55.1 µM | [4] 31.8 µM and 43.3 µM and 44.3 µM | [12] 32.2 µM and 43.5 µM and 51.1 µM | [5] 27.6 µM and 47.4 µM and 44.9 µM | [8] 1.97 µM

O=S(=O)(O)C(F)(F)C(F)(F)C(F)(F)C(F)(F)C(F)(F)C(F)(F)F
inactive: [1] | [2] | [3] | [4] | [12] | [5] | [6]
active: [15] 9.34 µM | [8] 0.0791 µM

ClC1=C(Cl)[C@]2(Cl)[C@@H]3[C@@H](Cl)[C@H]4O[C@H]4[C@@H]3C1(Cl)C2(Cl)Cl
inactive: [2] | [3] | [4] | [6]
active: [1] 9.42 µM | [12] 14.7 µM | [5] 10.6 µM | [7] 7.84 µM

CCC(C)c1cc([N+](=O)[O-])cc([N+](=O)[O-])c1O (stereo unspecified)
active: [1] 14.2 µM | [2] 31.7 µM | [3] 5.36 µM | [4] 8.89 µM | [12] 19.6 µM | [5] 18 µM | [11] 15.2 µM

C[C@]12CCC(=O)C=C1CC[C@@H]1[C@@H]2CC[C@@]2(C)[C@H]1CC[C@]2(C)O
inactive: [1] | [2] | [3] | [4] | [12] | [5]
active: [11] 9.15 µM | [18] 5.45 µM | [19] 3.82 µM and 2.41 µM and 2.57 µM
